MITF inh = MITF inhibitors, primary screen, biochemical, AlphaScreen, human; Microphthalmia-associated transcription factor (Homo sapiens), O75030; AlphaScreen MITF homodimerization, bead proximity signal; inhibition, % at 2.6 µM; 650,000 compounds, 0.91% hits; in the data active = inhibition above about 50%;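 also: 0% = vehicle wells with protein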
TEAD-YAP block = TEAD-YAP interaction inhibition, primary screen, TEAD-YAP interaction inhibitor project, luminescence, HEK-TIYL cells | 640,000 compounds, 1.4% hits | TEAD-Gal4/YAP UAS-luciferase luminescence | AID 1259422, 2018 | inhibition, % at 9.12 µM; in the data active = inhibition above about 32%;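 also: 0% = median of test compound wells and 100% = reference inhibitor wells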
GPR151 ag = activators of human GPR151, primary screen, cell-based, PathHunter beta-arrestin, luminescence; PathHunter beta-arrestin GPR151 cells; activation, % at 11.2 µM; 650,000 compounds, 1% hits; in the data active = activation above about 4.9%;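 also: 0% = median of compound wells and 100% = cells with positive control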
FBW7 activator = FBW7 E3 ligase activators, primary screen, biochemical, AlphaScreen, human | F-box/WD repeat-containing protein 7 (Homo sapiens), Q969H0 | AlphaScreen FBW7–phospho-cyclin E peptide binding, activator screen | normalized activity (activation), % at 26.1 µM | 650,000 compounds, 0.13% hits | AID 1259310, 2017; in the data active = normalized activity above about 1.9%;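 also: purified mutant Fbw7 with reduced substrate affinity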
Target sequence (Q969H0 whole entry, looked up): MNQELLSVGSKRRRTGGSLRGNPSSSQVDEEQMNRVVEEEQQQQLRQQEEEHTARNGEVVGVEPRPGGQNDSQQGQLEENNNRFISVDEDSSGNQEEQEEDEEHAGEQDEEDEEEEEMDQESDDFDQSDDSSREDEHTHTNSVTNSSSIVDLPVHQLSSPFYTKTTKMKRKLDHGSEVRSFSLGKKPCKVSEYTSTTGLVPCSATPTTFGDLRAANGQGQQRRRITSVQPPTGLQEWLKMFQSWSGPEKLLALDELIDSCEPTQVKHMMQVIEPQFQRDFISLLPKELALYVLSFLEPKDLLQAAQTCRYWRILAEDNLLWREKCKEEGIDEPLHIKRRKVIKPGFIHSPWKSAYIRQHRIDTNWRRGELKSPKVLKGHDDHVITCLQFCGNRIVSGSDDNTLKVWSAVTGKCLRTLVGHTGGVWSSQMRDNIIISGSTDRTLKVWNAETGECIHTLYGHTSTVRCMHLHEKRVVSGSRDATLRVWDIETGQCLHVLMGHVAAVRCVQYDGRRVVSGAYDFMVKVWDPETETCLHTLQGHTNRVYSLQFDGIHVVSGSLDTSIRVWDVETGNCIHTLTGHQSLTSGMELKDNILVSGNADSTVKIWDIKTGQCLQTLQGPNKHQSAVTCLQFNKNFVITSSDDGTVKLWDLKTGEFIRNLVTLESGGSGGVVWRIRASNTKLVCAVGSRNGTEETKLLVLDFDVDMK
Active calls of the source: *. Rows were chosen to be rich in hits. Some 3.5% of all compounds tested hit in one or more screens of this group.

SMILES | MITF inh | TEAD-YAP block | GPR151 ag | FBW7 activator
COc1ccc(CN2CCOc3ccc(CN4C[C@@H](C)O[C@@H](C)C4)cc3C2)cc1OC | 12 | 9 | 2 | -1
Cc1ccsc1/C=N\NC(=O)c1n[nH]c2c1CCCC2 | 13 | 82* | -9 | 0
O=C(c1cc2nc(-c3ccc([N+](=O)[O-])cc3)cc(C(F)(F)F)n2n1)N(Cc1ccccc1)c1ccccc1 | -12 | -1 | 0 | 0
CC1=C(C(=O)Nc2ccccc2C)C(c2ccco2)C(C#N)=C(SCC(=O)Nc2ccc(C)cc2)N1 (configuration not stated) | -10 | -15 | 2 | 0
CC(C)(C)c1ccc(C2CC2C(=O)N/N=C\c2ccc[nH]2)cc1 (configuration not stated) | 5 | 91* | 0 | 0
O=C(NCc1cccs1)c1ccc(N2CC3CC(C2)c2cccc(=O)n2C3)c(NC(=O)c2cc3ccccc3oc2=O)c1 (configuration not stated) | 6 | -5 | -1 | 0
COC(=O)c1ccc(-n2c(C)cc(/C=C3/NC(=O)N(c4ccccc4)C3=O)c2C)cc1 | 8 | -4 | 0 | 1
COc1ccc(C(N)=O)cc1NC(=O)c1ccc2c(=O)n(Cc3ccccc3)c(=S)[nH]c2c1 | 13 | -3 | -2 | 0
O=C(CSc1nc2[nH]ncc2c(=O)n1-c1ccccc1)Nc1ccc(F)c(F)c1 | 1 | 61* | 0 | 0
O=C(NCCn1cc(SCC(=O)N2CCOCC2)c2ccccc21)c1ccc(F)cc1 | 1 | 32* | 1 | 0
OC(COCc1ccccc1)CN1CCN(c2ccc(F)cc2)CC1 (configuration not stated) | 5 | 3 | 0 | 0
COc1cccc(NS(=O)(=O)c2ccc3c4c2CC(=O)N4CC(C)S3)c1 (configuration not stated) | 16 | 40* | -2 | 0
COc1ccc(O)c(C(=O)CC(=O)c2ccc(F)cc2)c1 | 8 | 51* | -8 | 0
CCCCOC(=O)c1ccc(NC(=O)COc2ccccc2)cc1 | 12 | -4 | 1 | 0
CN1CCN(c2ccc(-c3cncc(/C=C/c4ccccc4)n3)cn2)CC1 | -19 | 41* | 0 | 0
Cc1ccc(N2C(=O)C(Cl)=C(Nc3cccc(O)c3)C2=O)c(C)c1 | 32 | 36* | -1 | 1
O=C(Nc1cccc(-c2nc3ccccc3s2)c1)c1ccccc1[N+](=O)[O-] | -3 | -33 | 1 | 0
OCc1ccccc1-c1cnn2c(NCc3cccs3)ccnc12 | -10 | 63* | -1 | 0
Cn1cc([N+](=O)[O-])c(C(=O)O)n1 | 3 | 3 | 1 | 0
COc1ccc(-c2cc3ccc(O)cc3oc2=O)cc1 | -8 | 70* | -10 | 2
COc1ccc(N=CC2=C(O)c3ccccc3C2=O)c(OC)c1 | 3 | 69* | 1 | 0
Oc1ccc(-c2nc(-c3ccc(Br)cc3)no2)cc1 | 2 | 50* | -8 | 0
CS(=O)(=O)Nc1cccc(-c2ccnc(Nc3ccc(-n4cncn4)cc3)n2)c1 | 12 | 91* | 2 | 0
O=C1C(C=Nc2ccc(F)cc2)=C(O)c2ccccc21 | 4 | 12 | -2 | 0
CN1CCN(c2cccc(-c3ccnc(Nc4ccc(-n5ccnn5)cc4)n3)c2)CC1 | 9 | 68* | -1 | 0
SMILES | MITF inh | TEAD-YAP block | GPR151 ag | FBW7 activator
Cc1ccc(OCCn2cc(/C=C3/C(=N)N4N=C(C5CCCCC5)SC4=NC3=O)c3ccccc32)c(C)c1 | -19 | -19 | 0 | 0
N#Cc1cccc(-n2ncc3cc(Nc4ccccc4Cl)ccc32)c1 | -15 | -7 | -1 | 2.0*
CC1Cc2cc(S(=O)(=O)CCC(=O)Nc3ccccc3)ccc2N1C(=O)C1CC1 (configuration not stated) | -3 | 5 | 0 | 0
c1ccc(CN2CCC(Nc3nc(Nc4ccccc4)nc4c3ncn4C3CCCCC3)CC2)cc1 | 18 | 8 | 0 | 0
CCCc1ccc(C#N)c(SCC(=O)Nc2ccc(S(N)(=O)=O)cc2)n1 | -6 | -11 | 1 | 0
Cc1nc2scc(C)n2c1C(=O)NC1CCC1 | 18 | 7 | -1 | 1.9*
CCC(=O)N1CCc2cc(Br)cc(S(=O)(=O)NC3CCCCC3C)c21 (configuration not stated) | 6 | 8 | 0 | 0
COc1cccc(C(=O)NNC(=O)Cc2ccc(-c3ccccc3)cc2)c1 | -4 | 62* | 1 | 1
COc1cccc(-c2cc3ccc(OC(C)=O)cc3oc2=O)c1 | -8 | 58* | -11 | 1
CCSc1nnc(NC(=O)Cn2cnc3ccccc3c2=O)s1 | 0 | -5 | -1 | 0
COc1ccc(S(=O)(=O)Oc2ccc(C=C3C(=O)NC(=O)NC3=O)cc2OC)cc1 | 7 | 53* | 0 | 0
CCCNc1nc(Nc2ccc(N3CCOCC3)cc2)nc2c1ncn2-c1ccsc1 | 10 | 47* | 4 | 0
CC(=O)c1cccc(-c2nc(NCc3nc4ccccc4[nH]3)c3ncn(-c4ccsc4)c3n2)c1 | 7 | 69* | -1 | 2
CCc1ccc(C2=CC(c3ccc(Cl)cc3)n3nnnc3N2)cc1 (configuration not stated) | 6 | 6 | 2 | 0
Cc1cccc(Oc2nc3c(C)cccn3c(=O)c2/C=C(\C#N)C(=O)N2CCOCC2)c1 | 16 | 36* | 0 | 0
CCOC(=O)C1=C(Cc2ccc(OC)cc2)C(=O)c2ccccc2C1=O | 12 | 46* | -1 | 0
Cc1cc(Cl)ccc1OC(C)C(=O)N=Nc1c(O)[nH]c(=O)[nH]c1=O (configuration not stated) | 4 | -1 | -1 | 0
O=c1[nH]c(C2CC2)nc2cc(-c3cnn(-c4ccc(Cl)cc4)c3)ccc12 | 10 | 60* | 0 | 1
Cc1ccc(OCC(=O)NCC(c2ccc(N(C)C)cc2)N2CCOCC2)cc1 (configuration not stated) | 9 | 9 | -1 | 0
O=C(Nc1ccc(C(=O)N2CCCC2)cc1)c1cccnc1 | 10 | 7 | -2 | 0
Cc1nc2ccccc2c2c(NC(=O)CCl)c3ccccc3n12 | -4 | 2 | 0 | 0
O=C(NC1CCCCC1)c1cc(-c2ccccc2)on1 | 1 | -47 | 0 | 0
Nc1nccc(-c2ccc3nc(C4COc5ccc(C(=O)NCCc6cccs6)cc5C4)[nH]c3c2)n1 (configuration not stated) | -8 | 20 | -1 | 24*
CC1=C(C(=O)OCC(C)C)C(c2ccc(N(C)C)cc2)c2c(n(C)c(=O)n(C)c2=O)N1 (configuration not stated) | 9 | -1 | -1 | 0
O=C1C=CC(=NS(=O)(=O)c2ccc(C(=O)O)cc2)C=C1 | 56* | 7 | 0 | 0
SMILES | MITF inh | TEAD-YAP block | GPR151 ag | FBW7 activator
O=C(NC1CCCCCC1)c1ccc(N2CCCC2=O)cc1 | 7 | -22 | -3 | 0
CS(=O)(=O)Nc1cccc(-c2ccnc(Nc3ccccc3)n2)c1 | 9 | 68* | 0 | 0
O=C(N/N=C/c1ccc(O)cc1)c1cc(-c2ccc(Br)cc2)n[nH]1 | 8 | 19 | 0 | 0
c1ccc(CNc2ccnc3c(-c4ccc5c(c4)OCO5)cnn23)nc1 | 6 | 2 | -1 | 1.9*
O=C(CCCN1C(=O)c2ccccc2C1=O)Nc1cccc2ccccc12 | -46 | -2 | 0 | 0
CCCOc1ccc(/C=c2\sc3nc(-c4ccccc4OC(C)=O)nn3c2=O)cc1 | -7 | -12 | 0 | 0
